# In the library only some 9% were active in any assay of this set; here they are far more common.
# PLK1 PBD inh = PLK1 (human) polo-box domain binding inhibition; P53350; Plk1 PBD binding of FITC phosphopeptide, fluorescence polarization; Potency, µM, actives largely listed as inhibitors; actives 2.8% (n = 360,000); AID 720504; note: series mostly up to about 57 µM; nearly all actives have a fitted effect of over 65% in size
# G9a block = G9a (human) methyltransferase inhibition. Q96KQ7. G9a H3K9 monomethylation, AlphaScreen, 2 h. Potency, µM (series often up to 102 µM), actives largely listed as inhibitors. actives 8.8% (n = 350,000); note: nearly all actives have a fitted effect of over 75% in size
#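 Signal arises when biotinylated H3K9 peptide, once monomethylated, bridges streptavidin donor and antibody-captured acceptor beads. Enzyme at 20 nM was preincubated 15 min with test compounds; peptide 500 nM and SAM 20 uM then reacted for 2 h.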
# HP1b chromo inh = inhibitors of HP1-beta chromodomain binding to methylated histone tails. P83916. AlphaScreen HP1-beta / biotin-H3K9me3 peptide binding. Potency, µM (highest dose often 114 µM), most hits filed as inhibitors. actives 0.56% (n = 390,000); note: nearly all actives have a fitted effect of over 70% in size
#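 Compound inhibition of the preformed complex between 50 nM HP1-beta and 50 nM biotinylated H3K9me3 peptide was read by AlphaScreen. Buffer was PBS pH 7.4 with 0.01% Tween-20. Incubations ran 30 min at room temperature, with 10 ug/mL donor/acceptor beads.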
# ALOX12 inh = blocks human arachidonate 12S-lipoxygenase; actives 1.1% (n = 580,000); Potency, µM (highest dose often 108 µM), actives largely listed as inhibitors; AID 1671190; purified 12hLO, xylenol orange hydroperoxide absorbance
#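 Purified human 12hLO at 150 nM in 25 mM Hepes, 0.01% Triton X-100, pH 7.0, preincubated 15 min at room temperature with compound. Reaction started with 40 uM arachidonic acid, 30 min at room temperature. Hydroperoxide measured by Fe-xylenol orange, 573/405 nm absorbance ratio.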
# JMJD2A Tudor inh = blocks the human JMJD2A Tudor domain. O75164. AlphaScreen JMJD2A-Tudor / H3K4me3 peptide binding. Potency, µM (titrated, usually from 114 µM), most hits filed as inhibitors. actives 4.4% (n = 390,000). AID 504339; note: nearly all actives have a fitted effect of over 50% in size
# BAZ2B block = inhibitors of human BAZ2B bromodomain; AlphaScreen BAZ2B-H3K14Ac peptide displacement; Potency, µM (titrated, usually from 114 µM), actives largely listed as inhibitors; actives 4.4% (n = 360,000); note: nearly all actives have a fitted effect of over 60% in size
#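 In this displacement format the biotinylated H3(5-23) peptide acetylated at Lys14 serves as ligand at 50 nM, with BAZ2B at 50 nM in PBS pH 7.4 containing 0.01% Tween-20. Donor and acceptor beads are 10 ug/mL final.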
# Hits are given with their value; 0 = inactive; ? = inconclusive; - = not tested or not shown; [ ] = dose if it differs, or a comment. Calls come from the whole dose curve; as a rule, active = well fitted curve in the direction sought with a large enough effect; inconclusive = small, poorly fitted or top-dose-only effect, or another doubt; inactive = no such curve, though single readings can be large; an effect the other way counts as inactive or inconclusive.
SMILES,PLK1 PBD inh,G9a block,HP1b chromo inh,ALOX12 inh,JMJD2A Tudor inh,BAZ2B block
CCOc1ccc(N2C(=O)CC(NCc3ccc(S(N)(=O)=O)cc3)C2=O)cc1 (stereo unspecified),10.6µM,0,0,0,0[11.4 µM],0
Cn1c(=O)c(NCCc2ccccc2)c2c3c(cccc31)C(=O)c1ccccc1-2,3.77µM,0,0,0,0,0
CCC(=O)Nc1cccc(NC(=O)c2ccc3c(c2)OCCO3)c1,0,?,0,?,0,0
Cc1cc(C)c(/C=C/c2onc(C)c2S(=O)(=O)N2CCC(C(=O)NCCc3ccccc3)CC2)c(C)c1,-,0,0,0,0,0
O=[N+]([O-])c1cccc(C2NCC(c3ccccc3Cl)c3c2[nH]c2ccccc32)c1 (stereo unspecified),0,40µM,?,0,?,35µM
C=CCn1c(Cc2csc(N)n2)nnc1SCC(=O)Nc1ccc(C(=O)OCC)cc1,0,0,0,0,79.4µM,22.4µM
COc1ccc(-n2ncc(C(C)NS(=O)(=O)c3cc(C)sc3C)c2C)cc1 (stereo unspecified),0,-,-,0,-,-
CCOc1ccc(Oc2ccc(Cl)cc2N)cc1,0,50µM,0,0,0,?
CCN(CC)C(=O)Cn1cc(C(=O)C2CC2)c2ccccc21,0,0,0,0,0,0
COCCn1c(-c2ccccc2)nc2ccccc21,0,0,0,0,0,0
COc1ccc(C)cc1Nc1n[n+](-c2ccccc2)c(-c2cc([N+](=O)[O-])cc(OC)c2O)s1,0,32µM,0,-,?,?
[O-]/C(=C(\C(=S)Nc1ccc(SC(F)F)cc1)[n+]1ccccc1)c1cc(Cl)ccc1Cl,0,35µM,0,?,?,?
O=[N+]([O-])c1cc(C(F)(F)F)cc([N+](=O)[O-])c1Sc1n[nH]c(C(F)(F)F)n1,?,-,0,0,50µM,0
CC1=C(C(=O)Nc2ccc(Cl)cc2)C(c2cccs2)n2nnnc2N1 (stereo unspecified),0,0[12.7 µM],0,0,0,0
CC12CCC(=O)N1C(C(=O)O)Cc1c2[nH]c2ccccc12 (stereo unspecified),0,?,0,0,79µM,0
O=c1cc(-c2ccc(O)cc2)oc2ccccc12,0,0,0,0,0,0
COc1cc(/C=C2/SC(=S)N(CC(=O)O)C2=O)ccc1OC(=O)c1cccs1,24µM,50µM,?,?,?,?
CCCCC(=O)Nc1cccc(NC(=S)NC(=O)C(C)C)c1,0,28µM,0,0,?,0
Nc1nonc1-n1nnc(C(=O)N/N=C/c2cccc(Cl)c2Cl)c1CN1CCCC1,0,?,0,0,0,0
O=C(O)Cc1csc(-c2ccc(F)cc2)n1,0,0,0,0,0,0
COc1cc(O)c(C(CC(=O)N2CCCCC2)c2ccc(N(C)C)cc2)c(OC)c1 (stereo unspecified),0,?,0,0,50µM,?
Cc1ccc(OCCCCCN2CCOCC2)cc1,0,0,0,0,0,0
Cc1ccc(CCNC(=O)Cn2nc3n(c2=O)CCC(N)CC3)cc1 (stereo unspecified),-,-,-,0,-,-
CC/C(=N/Nc1ccccc1)c1cnnc(-c2ccccc2)n1,0,7.1µM,0,?,0,0
CC1=NNC(=O)C1Oc1ccccc1 (stereo unspecified),0,-,0,0,0,0
COc1ccc(N2CCN(Cc3cccn3-c3nnc(N4CCN(C5CCCCC5)CC4)s3)CC2)cc1,-,?,?,0,50.1µM,?
CC1(C)Cc2ccccc2-c2nnc(-c3ccc4ccccc4n3)n21,0,0,0,0,0,0
CC(C)(O)C#Cc1ccc(CN2CCN(Cc3ccccc3)C(CCO)C2)s1 (stereo unspecified),0,-,0,0,0,0
COc1ccc(Sc2ccc(/C=C3\C(=O)NN(c4ccccc4)C3=O)o2)cc1,6µM,10µM,0,28µM,?,8.9µM
CN1CCN(C(=O)c2ccccc2NC(=O)c2cccs2)CC1,0,0,0,0,0[11.4 µM],0
